Test results published in PubChem BioAssay.
Values without a mark were called inactive. For part of these data: Measured potencies and affinities stand elsewhere. The source made the active and inactive calls. Unless noted, no rule for the calls is given here.

Key:
[1] = antimalarial activity against Dd2 strain (AID 2302;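 active = growth inhibition above 50% at the single 2 µM test dose, taken to imply half-maximal potency below 2 µM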;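 also: 0% = DMSO untreated growth and 100% = chloroquine plus artemisinin killed control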); details: P. falciparum Dd2 in RBCs, LDH growth readout, 72 h; at 2 µM; hits give high values
[2] = HepG2 cytotoxicity, primary screen, cytotoxicity control for P. falciparum antimalarial project, cell-based, ATP luminescence (AID 2303;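 active = inhibition above 50%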;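 also: 0% = DMSO wells and 100% = digitonin-killed cells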); details: HepG2 viability, 24-48 h, at 10 µM, hits give high values
[3] = target: L-lactate dehydrogenase (Plasmodium falciparum (isolate CDC / Honduras)) (UniProt Q27743); assay: PfLDH activity inhibition – cell lysate, 3D7 strain, counter-screen for P. falciparum growth inhibition project (AID 2304);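 also: 0% = vehicle and 100% = reference inhibitor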; details: P. falciparum 3D7 crude extract, LDH APAD/NBT absorbance; at 2 µM; hits give high values
Chain of L-lactate dehydrogenase (Plasmodium falciparum (isolate CDC / Honduras)) (Q27743 whole entry, looked up): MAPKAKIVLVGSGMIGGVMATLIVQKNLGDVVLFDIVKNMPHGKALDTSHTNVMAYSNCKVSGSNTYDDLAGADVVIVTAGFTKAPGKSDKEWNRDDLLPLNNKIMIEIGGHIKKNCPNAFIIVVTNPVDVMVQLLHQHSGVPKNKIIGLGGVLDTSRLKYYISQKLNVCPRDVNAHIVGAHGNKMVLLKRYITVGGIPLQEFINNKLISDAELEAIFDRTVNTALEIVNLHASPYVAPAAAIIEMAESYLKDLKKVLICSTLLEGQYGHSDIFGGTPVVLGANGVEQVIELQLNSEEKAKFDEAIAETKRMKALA

[4] = inhibition of 3D7 malaria parasite growth – strain 3D7 (AID 2306);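 also: 0% = DMSO wells and 100% = chloroquine plus artemisinin control wells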; details: P. falciparum 3D7 erythrocytic growth, LDH absorbance, 72 h; at 2 µM; hits give high values
[5] = target: Calcium-dependent protein kinase 1 (Plasmodium falciparum (isolate 3D7)) (UniProt P62344); assay: PfCDPK1 kinase inhibitors, biochemical, TCAMS library (AID 1159585; cut-off not given, nearly all actives have IC50 up to about 0.98 µM;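 also: inhibitors leave more ATP so luminescence rises with inhibition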); details: recombinant PfCDPK1, Kinase-Glo ATP depletion luminescence
Chain of Calcium-dependent protein kinase 1 (Plasmodium falciparum (isolate 3D7)) (P62344 whole entry, looked up): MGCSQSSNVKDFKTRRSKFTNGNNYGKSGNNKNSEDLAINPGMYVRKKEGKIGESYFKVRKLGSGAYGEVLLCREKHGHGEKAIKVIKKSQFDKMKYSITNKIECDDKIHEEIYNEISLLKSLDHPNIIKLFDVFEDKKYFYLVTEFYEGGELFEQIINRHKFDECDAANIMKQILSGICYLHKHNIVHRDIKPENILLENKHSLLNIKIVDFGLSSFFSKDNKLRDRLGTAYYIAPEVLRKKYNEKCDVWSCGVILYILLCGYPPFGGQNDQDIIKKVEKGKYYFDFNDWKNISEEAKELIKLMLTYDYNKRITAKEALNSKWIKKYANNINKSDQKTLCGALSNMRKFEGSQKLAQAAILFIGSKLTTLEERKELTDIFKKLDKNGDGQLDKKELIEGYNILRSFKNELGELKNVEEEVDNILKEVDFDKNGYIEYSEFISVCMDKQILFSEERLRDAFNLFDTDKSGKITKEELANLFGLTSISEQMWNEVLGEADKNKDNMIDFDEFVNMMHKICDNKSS

[6] = target: Plasmodium falciparum protein kinase 6 (PK6, PF3D7_1337100) (UniProt Q8IDW1); assay: PfPK6 kinase inhibitors, biochemical, TCAMS library (AID 1159586); details: recombinant PfPK6, Kinase-Glo ATP depletion luminescence
Chain of Plasmodium falciparum protein kinase 6 (PK6, PF3D7_1337100) (Q8IDW1 1-305): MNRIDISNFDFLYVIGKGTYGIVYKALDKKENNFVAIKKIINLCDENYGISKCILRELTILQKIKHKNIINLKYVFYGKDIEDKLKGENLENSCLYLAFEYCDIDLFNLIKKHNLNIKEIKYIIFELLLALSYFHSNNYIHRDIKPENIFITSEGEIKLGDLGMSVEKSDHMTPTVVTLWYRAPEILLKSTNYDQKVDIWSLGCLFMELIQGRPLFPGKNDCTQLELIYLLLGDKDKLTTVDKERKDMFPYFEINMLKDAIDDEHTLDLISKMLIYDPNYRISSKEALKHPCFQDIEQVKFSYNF

[7] = target: Protein kinase 7 (PK7), Plasmodium falciparum 3D7 (PF3D7_0213400) (UniProt Q7YTF7); assay: inhibition of Plasmodium PK7 catalytic activity – biochemical, TCAMS antimalarial set, Kinase-Glo luminescence (AID 1159587); details: recombinant PfPK7, Kinase-Glo ATP depletion luminescence
Chain of Protein kinase 7 (PK7), Plasmodium falciparum 3D7 (PF3D7_0213400) (Q7YTF7 1-343): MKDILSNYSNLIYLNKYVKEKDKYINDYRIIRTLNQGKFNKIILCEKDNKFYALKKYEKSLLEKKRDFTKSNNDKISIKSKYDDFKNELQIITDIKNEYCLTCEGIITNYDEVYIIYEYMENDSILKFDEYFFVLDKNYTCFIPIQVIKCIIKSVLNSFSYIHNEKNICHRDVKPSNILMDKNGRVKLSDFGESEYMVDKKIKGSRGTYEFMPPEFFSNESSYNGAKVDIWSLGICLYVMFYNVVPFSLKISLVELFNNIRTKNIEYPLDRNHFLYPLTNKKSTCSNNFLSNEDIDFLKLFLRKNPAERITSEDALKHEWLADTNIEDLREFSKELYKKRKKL

[8] = target: Calcium-dependent protein kinase 4 (Plasmodium falciparum (isolate 3D7)) (UniProt Q8IBS5); assay: PfCDPK4 kinase inhibitors, biochemical, TCAMS library (AID 1159588; cut-off not given, nearly all actives have IC50 up to about 0.91 µM); details: recombinant PfCDPK4, Kinase-Glo ATP depletion luminescence
Chain of Calcium-dependent protein kinase 4 (Plasmodium falciparum (isolate 3D7)) (Q8IBS5 whole entry, looked up): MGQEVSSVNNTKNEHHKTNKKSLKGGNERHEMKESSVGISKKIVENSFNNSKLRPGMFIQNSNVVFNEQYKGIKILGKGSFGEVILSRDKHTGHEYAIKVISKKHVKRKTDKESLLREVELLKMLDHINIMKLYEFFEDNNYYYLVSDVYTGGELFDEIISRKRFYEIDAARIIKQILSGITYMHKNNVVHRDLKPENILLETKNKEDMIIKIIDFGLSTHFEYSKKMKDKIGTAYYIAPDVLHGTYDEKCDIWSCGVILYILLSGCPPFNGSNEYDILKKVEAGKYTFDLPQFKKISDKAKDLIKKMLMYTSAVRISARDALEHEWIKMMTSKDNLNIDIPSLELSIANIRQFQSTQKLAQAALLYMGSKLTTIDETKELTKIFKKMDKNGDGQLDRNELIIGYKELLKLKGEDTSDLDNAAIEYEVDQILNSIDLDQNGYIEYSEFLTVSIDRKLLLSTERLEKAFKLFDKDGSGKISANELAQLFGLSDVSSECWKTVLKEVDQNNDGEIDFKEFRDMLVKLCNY

| Structure (SMILES) | growth inhibition [1] | inhibition [2] | inhibition [3] | growth inhibition [4] | outcome [5] | outcome [6] | outcome [7] | outcome [8] |
| --- | --- | --- | --- | --- | --- | --- | --- | --- |
| COc1cccc(C(=O)OC2=C3CCC(=O)C3(C)CCC2=O)c1 (configuration not stated) | 9% | 37% | 2% | 93% (active) | inactive | inactive | inactive | inactive |
| CCOc1ccc2nc(C)cc(NN=Cc3ccccc3[N+](=O)[O-])c2c1 | 99% (active) | 91% (active) | -5% | 101% (active) | inactive | inactive | inactive | inactive |
| Cc1ccc(C(=O)N2CCc3cc4nccc(N5CCN6CCC[C@H]6C5)c4cc32)cc1 | 13% | 5% | -5% | 95% (active) | inactive | inactive | inactive | inactive |
| Cc1ccc(NC(C)C(=O)Nc2ccc(C#N)cc2)cc1S(=O)(=O)N1CCCCC1 (configuration not stated) | 92% (active) | 11% | 1% | 92% (active) | inactive | inactive | inactive | inactive |
| COc1cc(Cc2cnc(N)nc2N)cc(CC(C)O)c1O (configuration not stated) | 2% | -2% | -2% | 93% (active) | inactive | inactive | inactive | inactive |
| Cc1cccc2[nH]c(-c3ccc(-c4ccc(NC(=O)N[C@@H]5C[C@H]5c5ccccc5)cc4)cc3)nc12 | 3% | 28% | -5% | 96% (active) | inactive | inactive | inactive | inactive |
| O=C(Cn1c(CCc2cccc(F)c2F)cc(=O)c2ccccc21)N(CCN1CCCC1)Cc1ccc(-c2ccc(C(F)(F)F)cc2)cc1 | 57% (active) | 89% (active) | -2% | 99% (active) | inactive | inactive | inactive | inactive |
| COc1ccc(-c2nc3ccc(C)nc3nc2-c2ccc(OC)cc2)cc1 | -2% | 4% | 4% | 91% (active) | inactive | inactive | inactive | inactive |
| N#Cc1ccc(N2CCN(Cc3cccc(-c4ccc(-c5nc6ccccc6[nH]5)cc4)c3)CC2)nc1 | 40% | 45% | -1% | 89% (active) | inactive | inactive | inactive | inactive |
| O=C(Cc1cnc[nH]1)Nc1ccc(-c2ccc(-c3nc4ccc(F)cc4[nH]3)cc2)cc1 | 91% (active) | 39% | 0% | 100% (active) | inactive | inactive | inactive | inactive |
| CCCc1cc(Cc2cnc(N)nc2N)cc(CCC)c1O | 5% | 64% (active) | 2% | 96% (active) | inactive | inactive | inactive | inactive |
| CNCc1ccc(-c2cccc(CNCc3ccc(-c4ccccc4)cc3)c2)c(C(=O)OC)c1 | 19% | 25% | 3% | 92% (active) | inactive | inactive | inactive | inactive |
| O=C(Nc1cccc(C(F)(F)F)c1)Nc1ccc(F)c([N+](=O)[O-])c1 | 100% (active) | 43% | -4% | 101% (active) | inactive | inactive | inactive | inactive |
| COc1ccc2nc(C)cc(NN=Cc3ccncc3)c2c1 | 68% (active) | 6% | 1% | 102% (active) | inactive | inactive | inactive | inactive |
| CCc1ccc(CN2CCC(NC(=O)c3ccc(-c4ccc(N(C)C)cc4)s3)CC2)cc1 | 44% | 52% (active) | -4% | 84% (active) | inactive | inactive | inactive | inactive |
| CCOC(=O)c1cc(C(=O)OC)c2ccccn12 | 2% | 44% | -2% | 97% (active) | inactive | inactive | inactive | inactive |
| O=c1cc(NCCC(CNCCc2ccccc2)NCc2cc(Br)cc(Br)c2)[nH]c2ccccc12 (configuration not stated) | 47% | 3% | -6% | 98% (active) | inactive | inactive | inactive | inactive |
| O=S(=O)(NCCN1CCCC1)c1ccc(-c2cccc(CNCc3ccc(F)cc3)c2)cc1F | 36% | 43% | -1% | 97% (active) | inactive | inactive | inactive | inactive |
| O=[N+]([O-])c1cccc(Nc2nccc(-c3cnn4ncccc34)n2)c1 | 74% (active) | 33% | -1% | 87% (active) | inactive | inactive | inactive | inactive |
| O=C(/C=C/c1ccc(Cl)c(Cl)c1)NC1CCC(CN2CCC(c3nc4ccccc4s3)CC2)CC1 (configuration not stated) | 32% | 50% (active) | -4% | 87% (active) | inactive | inactive | inactive | inactive |

| Structure (SMILES) | growth inhibition [1] | inhibition [2] | inhibition [3] | growth inhibition [4] | outcome [5] | outcome [6] | outcome [7] | outcome [8] |
| --- | --- | --- | --- | --- | --- | --- | --- | --- |
| Cc1ccc2[nH]cc(/C=C/C(=O)NC3CCC(CCN4CCc5ccc(C#N)cc5CC4)CC3)c2c1 (configuration not stated) | 49% | 11% | -4% | 93% (active) | inactive | inactive | inactive | inactive |
| O=C(Nc1cccc(CN2CCCN(Cc3ccc(F)cc3)CC2)c1)c1ccc(Cl)c(Cl)c1 | 17% | 27% | 7% | 95% (active) | inactive | inactive | inactive | inactive |
| CC(C)(C)c1ccc(CN2CCCCC(NC(=O)c3cc(-c4ccccc4Cl)cs3)C2)cc1 (configuration not stated) | 98% (active) | 3% | -1% | 101% (active) | inactive | inactive | inactive | inactive |
| CCC(C)NS(=O)(=O)c1ccc2nc(Nc3ccc(C)c(Cl)c3)n([C@H](C)C(C)(C)C)c2c1 (some centres not stated) | 100% (active) | 8% | -5% | 98% (active) | inactive | inactive | inactive | inactive |
| Oc1cc(Nc2ccnc3ccc(I)cc23)c(F)cc1Cl | 13% | 20% | 0% | 95% (active) | inactive | inactive | inactive | inactive |
| CC(C)c1ccc(CN2CCC(NC(=O)c3ccc(-c4ccccc4F)s3)CC2)cc1 | 13% | 46% | 2% | 81% (active) | inactive | inactive | inactive | inactive |
| Clc1ccc2c(NCCc3ccccn3)ccnc2c1 | 72% (active) | 13% | -1% | 92% (active) | inactive | inactive | inactive | inactive |
| NC1CCN(Cc2cccc(-c3ccc(-c4nc5ccc(C(F)(F)F)cc5[nH]4)cc3)c2)C1 (configuration not stated) | 97% (active) | 21% | -9% | 99% (active) | inactive | inactive | inactive | inactive |
| O=c1cc(NCCCNCc2scc3c(Cl)cc(C(F)(F)F)nc23)[nH]c2ccccc12 | 21% | 9% | -1% | 99% (active) | inactive | inactive | inactive | inactive |
| COc1ccc(C(=C(C)CC(C)C(=O)O)c2ccccc2)cc1 (configuration not stated) | -2% | 6% | -8% | 95% (active) | inactive | inactive | inactive | inactive |
| O=C(O)C1Cc2c([nH]c3ccccc23)C(c2ccc(Cl)cc2Cl)N1 (configuration not stated) | 100% (active) | 7% | 0% | 91% (active) | inactive | inactive | inactive | inactive |
| O=C(/C=C/c1ccc(Cl)c(Cl)c1)NCCCCCCN1CCN(C(=O)Nc2ccc(Cl)c(Cl)c2)CC1 | 0% | 23% | -1% | 88% (active) | inactive | inactive | inactive | inactive |
| CCCC(C)NC[C@@H](O)[C@H](Cc1ccccc1)NC(=O)c1cc(C2CCCC2)cc(N2CCCCS2(=O)=O)c1 (some centres not stated) | 99% (active) | 8% | 3% | 98% (active) | inactive | inactive | inactive | inactive |
| Cc1ccc2nc(Nc3ccc(Nc4nc5ccc(C)cc5[nH]4)c(C)c3)[nH]c2c1 | 94% (active) | 12% | 6% | 99% (active) | inactive | inactive | inactive | inactive |
| O=C(NCCCCN1CCC(c2ccc3c(c2OCc2ccncc2)CCCC3)CC1)c1ccc(NC(=O)c2ccc(Cl)cc2)cc1 | 99% (active) | 62% (active) | -4% | 100% (active) | inactive | inactive | inactive | inactive |
| O=C(/C=C/c1ccc(Cl)c(Cl)c1)NCCCCCN1CCC(C(=O)Nc2ccc(Cl)c(Cl)c2)CC1 | 0% | 73% (active) | -2% | 98% (active) | inactive | inactive | inactive | inactive |
| O=C(Nc1cccc(CN2CCCN(CC3CC3)CC2)c1)c1ccc(-c2ccccc2)cc1 | 5% | 15% | 6% | 96% (active) | inactive | inactive | inactive | inactive |
| CC1CCN(CC[C@H]2CCCN2S(=O)(=O)c2cccc(NC(=O)Nc3ccc(C(F)(F)F)cc3)c2)CC1 | 41% | 12% | 2% | 100% (active) | inactive | inactive | inactive | inactive |
| Cc1ccc(C(C(=O)Nc2ccc(N3CCNCC3)c(Cl)c2)c2ccccc2)cc1 (configuration not stated) | 93% (active) | 23% | -2% | 97% (active) | inactive | inactive | inactive | inactive |
